# According to the supplement of paper PMC6555819:
# Tests used:
# Assay in all cases: PBM binding z-score (relative to random genomic background probes); higher = stronger binding; sequences stand for … in GC…GCGATTGACAGCGTAGAATGAAGG
# [1] = tested on: PPARg:RXRa DBDmut IVT, anti-RXR (DBD mutation: RXRa K156A/R161A, NR concentration 270 nM, RXRa partner concentration 90 nM)
# In short: (§1)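 Random background probes are the reference for binding z-scores. These scores derive from regression-normalized fluorescence on custom Agilent 4×180K protein-binding microarrays incubated 1 h with ligand-free nuclear receptor dimers. Binding was detected with antibodies against each partner (one per run).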
# [2] = tested on: PPARg:RXRa IVT, anti-PPARg (NR concentration 270 nM, RXRa partner concentration 90 nM)
# In short: as §1
# [3] = tested on: PPARg DBDmut:RXRa IVT, anti-PPARg (DBD mutation: PPARg1 K132A/R137A, NR concentration 270 nM, RXRa partner concentration 90 nM)
# In short: as §1
# [4] = tested on: PPARg DBDmut IVT, anti-PPARg (DBD mutation: PPARg1 K132A/R137A, NR concentration 270 nM)
# In short: as §1
# [5] = tested on: PPARg homodimer (NR concentration 180 nM)
# In short: as §1
# [6] = tested on: PXR:RXRa (NR concentration 270 nM, RXRa partner concentration 90 nM)
# In short: as §1
# [7] = tested on: PXR homodimer (NR concentration 270 nM)
# In short: as §1
# [8] = tested on: RARa:RXR (NR concentration 270 nM, RXRa partner concentration 90 nM)
# In short: as §1
# [9] = tested on: RARa homodimer (NR concentration 270 nM)
# In short: as §1
# [10] = tested on: RARb:RXRa (NR concentration 270 nM, RXRa partner concentration 90 nM)
# In short: as §1
# [11] = tested on: RARb homodimer (NR concentration 270 nM)
# In short: as §1
# [12] = tested on: RARg:RXRa (NR concentration 270 nM, RXRa partner concentration 90 nM)
# In short: as §1
# [13] = tested on: RARg homodimer (NR concentration 270 nM)
# In short: as §1
# [14] = tested on: RXRa DBDmut IVT, anti-RXR (DBD mutation: RXRa K156A/R161A, NR concentration 90 nM)
# In short: as §1
# [15] = tested on: RXRa homodimer (NR concentration 180 nM)
# In short: as §1
# [16] = tested on: THRa:RXRa (NR concentration 90 nM, RXRa partner concentration 90 nM)
# In short: as §1
# [17] = tested on: THRa homodimer (NR concentration 90 nM)
# In short: as §1
# [18] = tested on: VDR homodimer (NR concentration 270 nM)
# In short: as §1
Sequence,PBM binding z-score [1],PBM binding z-score [2],PBM binding z-score [3],PBM binding z-score [4],PBM binding z-score [5],PBM binding z-score [6],PBM binding z-score [7],PBM binding z-score [8],PBM binding z-score [9],PBM binding z-score [10],PBM binding z-score [11],PBM binding z-score [12],PBM binding z-score [13],PBM binding z-score [14],PBM binding z-score [15],PBM binding z-score [16],PBM binding z-score [17],PBM binding z-score [18]
GCTTACGGGTCAATGGTTATAGCATGAATAGAAT,3.66,3.16,0.504,0.889,1.06,2.21,0.167,3.03,0.149,3.43,2.28,4.02,3.9,1.65,4.17,1.87,-0.17,0.787
CGTCCAAGGTCAACGTCAGTGAAAGAGACTCGAA,3.75,3.71,0.344,-0.9,2.39,3.66,0.793,4.09,1.2,5.37,3.98,6.3,7.13,3.49,6.13,4.04,2.55,1.8
ATCTCTAGGTAACAAGTTCAGTCAAAGAGAGGAC,3.46,2.97,1.25,1.27,1.63,1.77,2.04,1.1,1.66,1.62,1.92,1.45,1.43,1.09,0.866,1.62,1.12,2.65
GATACAGGGTCTAGGCCAGAGTACGCGTATTGAT,-0.37,0.257,-1.76,-0.427,-0.543,-0.687,-0.433,-0.694,-0.222,0.0286,-0.143,0.0579,0.175,-0.382,-0.304,-0.508,-0.824,0.154
GCTTGTAGATCAAGCTTAAGAAAGACTAAGCTAA,0.937,0.0262,-0.496,-0.218,-0.356,-0.566,-0.868,-0.0967,-0.929,-1.78,-1.31,-0.516,-0.459,-0.635,-0.645,-0.583,-1.48,-0.457
